Bioassay records (PubChem BioAssay)
An excerpt weighted towards active compounds, which were near 7.9% of everything screened.
KB-V1 cytotox = KB-V1 MDR subline cytotoxicity | KB-V1 MDR cells viability, CellTiter-Glo, 72 h | Potency, µM (top dose mostly 46.1 µM), hits mostly cytotoxic | 400,000 tested, 3.4% active | AID 1347076; also: nearly all actives have a fitted effect of over 60% in size
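Readout: CellTiter-Glo luminescence, 10 min after addition. Cells: KB-V1 MDR subline, 72 h at 37 degrees C with compound. Analysis: corrected, normalized data fitted to concentration-effect curves.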
SW480 rerep = induces DNA re-replication in SW480 colon adenocarcinoma cells. SW480 DNA re-replication, Hoechst DNA content imaging, 48 h. Potency, µM (top dose mostly 46.1 µM), most hits filed as activators. 340,000 tested, 1.8% active. AID 624297; also: nearly all actives have a fitted effect of over 55% in size
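Quantitative HTS format with DMSO vehicle controls; 48 hr drug incubation at 37 C, then 40 min Hoechst staining and scanning imager measurement at 405 nm excitation.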
HT1080 IDH1KD tx = HT-1080 IDH1 knockdown cell toxicity (counter line) | 360,000 tested, 2% active | HT-1080 IDH1 knockdown viability, ATP luminescence, 48 h | Potency, µM (series often up to 46.1 µM), usual class: cytotoxic
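HT-1080-IDH1KD cells (IDH1 knocked down), 750/well in RPMI with 5% FBS, treated with compound 48 h at 37 degrees C. Viability by CellTiter-Glo luminescence, normalised to DMSO and no-cell wells; concentration-response curves classed.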
HT1080-NT tox = kills 2HG-producing HT-1080-NT fibrosarcoma cells. HT-1080-NT fibrosarcoma viability, CellTiter-Glo ATP luminescence, 48 h. Potency, µM (top dose mostly 46.1 µM), usual class: cytotoxic. 360,000 tested, 1.6% active;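 also: NT is the 2HG producing partner of a matched IDH1 knockdown line; nearly all actives have a fitted effect of over 55% in size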
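Viability by CellTiter-Glo luminescence after 48 h compound exposure at 37C of HT-1080-NT cells (750/well, RPMI, 5% FBS). % activity scaled between DMSO wells and medium-only wells, then curve-fitted and categorized by curve class.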
MCF10A rerep = inducers of DNA re-replication in MCF 10A breast cells; MCF 10A DNA re-replication, Hoechst nuclear intensity, 48 h; Potency, µM (doses to about 46.1 µM), actives largely listed as activators; AID 624296; 350,000 tested, 2.9% active; also: nearly all actives have a fitted effect of over 50% in size
KB-3-1 tox = KB-3-1 parental cell cytotoxicity; 400,000 tested, 1.4% active; Potency, µM (doses to about 46.1 µM), actives largely listed as cytotoxic; AID 1347075; KB-3-1 viability, CellTiter-Glo ATP luminescence, 72 h; also: nearly all actives have a fitted effect of over 60% in size
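Parental KB-3-1 viability, qHTS format: 72 h compound exposure, 37 °C; CellTiter-Glo; media-only wells and DMSO plates as controls; concentration-effect fits on corrected data.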
Hits are given with their value; - = inactive; ? = inconclusive; . = not tested or not shown; ! = a repeat was not active; [ ] = another dose, or the depositor's remark. Calls follow the shape of the dose curve; as a rule, active = well fitted curve in the direction sought with a large enough effect; inconclusive = small, poorly fitted or top-dose-only effect, or another doubt; inactive = no such curve, though single readings can be large; an effect the other way counts as inactive or inconclusive.

SMILES	KB-V1 cytotox	SW480 rerep	HT1080 IDH1KD tx	HT1080-NT tox	MCF10A rerep	KB-3-1 tox
Cc1csc(NC(=O)CCCC(=O)O)c1-c1nc2ccccc2s1	-	15µM	-	-	-	-
CCc1ccc2[nH]c3nc(N/N=C/c4ccc(O)cc4O)nnc3c2c1	-	-	5.2µM	?	-	?
Cc1ccc(S(=O)(=O)N2CCOCC2)cc1NC(=O)CN1CCN(C)CC1	-	-	-	-	-	-
Cc1cccc(Nc2nc(N)nc(CN3CCN(c4ccccc4)CC3)n2)c1	15µM	-	-	-	-	-
CCOc1ccc(NC(=O)CN(C)C(=O)c2ccc(COc3ccccc3)o2)cc1OCC	-	-	-	-	-	-
FC(F)(F)c1cccc(NC(=S)NC2CCCC2)c1	?	-	-	-	?	18.4µM
Fc1ccc(COc2ccc(Br)cc2CNCc2ccncc2)cc1	2.9µM	-	?	-	?	-
CC(Sc1nc2cc([N+](=O)[O-])ccc2n1-c1ccc(F)cc1)C(=O)NCc1ccc2c(c1)OCO2 (stereo not given)	5.8µM	-	-	-	-	-
CN(C)Cc1nc2c(c(=O)[nH]1)C1(CCCCC1)Cc1ccccc1-2	-	-	-	-	?	-
Cc1ccc2oc(=O)c3cc(C(=O)NCc4ccco4)sc3c2c1	?	-	-	-	-	-
Cc1cc(Br)cn2c(Cc3cccc(F)c3)c(-c3ccc(F)cc3)nc12	-	.	-	?	.	16.4µM
Cc1cc(C)c2cc(C=O)c(Cl)nc2c1	?	?	-	?	?	?
CCOc1ccccc1NC(=S)Nc1ncccc1C	21µM	?	?	?	18µM	18µM
CN(C)CC/C=C1/c2cc(F)ccc2Sc2ccc(Cl)cc21	-	-	16.4µM	23.1µM	-	-
CCCn1c(NC(=O)C2CCN(S(=O)(=O)c3cccs3)CC2)nc2ccccc21	?	-	?	?	?	23.1µM
COc1cc2c(cc1OC)C(COc1ccc([N+](=O)[O-])cc1)N(C(C)=O)CC2 (stereo not given)	?	-	-	?	-	16.4µM
Cc1nnc2ccc(-c3ccc(NS(=O)(=O)c4ccc(F)cc4F)cc3)nn12	-	-	-	-	?	?
CN(Cc1ccccc1)C(=O)c1ccc(Nc2nc(CN)cs2)nc1	-	.	-	-	.	-
CN(Cc1ccc(OC(F)F)cc1)C(=O)c1cccc(S(=O)(=O)N2CCN(c3ccccc3)CC2)c1	-	-	-	-	-	7.31µM
COc1cccc(F)c1C(C[N+](=O)[O-])c1c(N)n(C)c(=O)n(C)c1=O (stereo not given)	?	4.1µM	5.8µM	10µM	7.3µM	?
N/C(Cc1ccc(Cl)cc1)=N\OC(=O)c1ccccc1	-	-	?	?	-	-
CC(C)C[C@H]1CNC(=S)N1C[C@H]1CCCN1C[C@H](Cc1ccc(O)cc1)N1C[C@H](Cc2ccc(O)cc2)N(CCc2ccccc2)C1=S	-	.	21µM	21µM	.	?
Cc1ccnc(NC(=O)CNC(=O)Cc2cccc3ccccc23)c1	-	-	-	-	-	-
O=C(Nc1ccccc1N1CCOCC1)c1ccc([N+](=O)[O-])o1	?	?	-	-	-	-
CCOCc1cnc(C)nc1NCC(=O)c1c(C)[nH]c2cc(C)ccc12	-	-	-[9.24 µM]	?	-	16µM
SMILES	KB-V1 cytotox	SW480 rerep	HT1080 IDH1KD tx	HT1080-NT tox	MCF10A rerep	KB-3-1 tox
COc1cc(O)c(CCC(=O)c2cc(OC)c(OC)c(OC)c2)c(OC)c1	?	-	-	-	-	-
CCOc1ccc(S(=O)(=O)NCc2ccccn2)cc1NC(=O)c1ccccc1	6.5µM	?	3.3µM	2.6µM	?	2.3µM
COc1ccc(-c2cccc(-c3cc(=O)oc4cc(OC)cc(OC)c34)c2)cc1	1.2µM	0.23µM	0.58µM	?	0.21µM	0.65µM
COc1ccc(/C(N)=N/OC(=O)Cc2ccc(C)cc2)cc1OC	-	2.91µM	-	-	?	-
CC(=O)NN1C(=O)c2ccccc2NC1c1ccc([N+](=O)[O-])o1 (stereo not given)	-	23µM	-	-	-	?
O=c1c2c3nc4ccccc4nc3n(-c3ccc4c(c3)OCCO4)c2ncn1C1CCCC1	?	13µM	-	-	7.1µM	?
CN(C(=O)c1cccnc1)c1nc(-c2ccccc2)cs1	21µM	-	-	-	-	-
COc1ccc(-c2cc(C(=O)OCC(=O)Nc3ccc4c(c3)OCO4)c3ccccc3n2)cc1	-	-	-	-	-	-
Cc1cc2nc(CO)[nH]c2cc1C	-	-	-	-	-	-
CN(C)S(=O)(=O)c1ccc(C(=O)Nc2nnc(-c3cccs3)o2)cc1	?	-	?	-	?	-
COc1ccc(NC2CCCN(C(=O)CN3CCOC3=O)C2)cc1OC (stereo not given)	-	-	-	-	-	-
Cc1cc(C(=O)CCl)c(C)n1-c1cccc([N+](=O)[O-])c1	23µM	?	?	?	?	16µM
COc1ccc(/C=C2\CCC(C3CCCC3)C2=O)cc1Cn1cccn1 (stereo not given)	23.1µM	-	-	-	-	-
CCOCCCNC(=O)CNC(=S)N(Cc1ccccc1F)C1CCCCC1	-	-	-	-	-	-
COc1ccc2c(c1)C(CC(=O)NN)CCC2 (stereo not given)	?	13µM	1.6µM	7.3µM	2.3µM	23µM
COc1cc2c(c(OC)c1OC)-c1c(cc3c(c1OC)OCO3)[C@@H](OC(C)=O)[C@H](C)[C@H](C)C2	-	?	-	-	-	-
Cc1[nH]c2ccccc2c1CCO	-	-	-	-	-	-
COc1ccccc1NC(=O)COc1ccccc1	-	?	-	-	?	-
CCc1c(C(C)S(=O)(=O)c2ccc(C)cc2)[nH]c(=O)n1-c1ccc(OC(F)(F)F)cc1 (stereo not given)	-	-	-	-	-	-
N#C/C(=C\c1ccc(Cl)cc1)c1nc2ncccc2[nH]1	18µM	?	-[9.24 µM]	?	?	-
CCCn1c(C(=O)OC)cc2c1ccn2-c1ccc(F)cc1	-	-	-	-	23µM	-
COc1ccc(CCNC(=S)NNC(=O)c2c(Br)c(C)nn2C)cc1OC	.	-	-	-	-	.
CC(C)(C)NC(=O)C(c1ccccc1)N(Cc1ccco1)C(=O)c1csnn1 (stereo not given)	-	-	-	-	-	-
Cc1ccc(-c2cc(C(F)F)n3ncc(C(=O)N4CCc5ccccc54)c3n2)cc1	5.8µM	7.3µM	2.3µM	2.9µM	2.6µM	-
